This passage reports Potency results from PubChem BioAssay (Tox21).

Results filed as inconclusive are left out. Unmarked numbers belong to inactive results. Activity calls are given as the source filed them. Unless noted, the call rests on the fitted dose curve; in most records, active means well fitted curve in the direction sought with a large enough effect in the repeat runs; inconclusive means weak or mixed curves; inactive means no such curve, though single readings can be large; an effect the other way counts as inactive or inconclusive.

Test [1] is described as follows: qHTS assay to identify small molecule that activate the aryl hydrocarbon receptor (AhR) signaling pathway - cell viability counter screen (AID 743086).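 Further: HepG2 liver cells carrying the AhR DRE luciferase reporter; series mostly up to about 70 µM; nearly all actives have a fitted effect of over 45% in size.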 The procedure, abridged: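 HepG2-AhR-luc (HG2L7.5c1) cells, 4000/well, treated 24 h at 37 C with compound; viability measured as CellTiter-Fluor fluorescence after 30 min in the same wells as the luciferase read.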

Test [2] is described as follows: qHTS assay to identify small molecule antagonists of the peroxisome proliferator-activated receptor gamma (PPARg) signaling pathway - cell viability counter screen (AID 743194). Further: nearly all actives have a fitted effect of over 55% in size. The conditions noted are these: Potency: co-treated with 50 nM rosiglitazone unless noted. The procedure, abridged:
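Cytotoxicity counter screen in PPARg-bla HEK293H cells, same wells as reporter assay. Compounds plus 50 nM rosiglitazone (final) for 17 h at 37 C, then viability read by CellTiter-Glo luminescence.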

Test [3] in a line: qHTS assay for small molecule agonists of the antioxidant response element (ARE) signaling pathway (AID 743202; active means well fitted activation curve with a large enough effect in the signal ratio in the repeat runs, not every such curve was filed as active; the % refers to the signal ratio; further: potency means the concentration at half of the fitted maximal effect). The procedure, abridged:
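HepG2 ARE-bla cells; 16 h treatment at 37 C; FRET-based beta-lactamase fluorescence read after 2 h substrate incubation at room temperature.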

Test [4] in a line: qHTS assay for small molecule agonists of the antioxidant response element (ARE) signaling pathway - cell viability counter screen (AID 743203; calls by dose curve; further: nearly all actives have a fitted effect of over 55% in size; further: potency means the concentration at half of the fitted maximal effect). The procedure, abridged: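 ATP content via CellTiter-Glo luminescence served as the viability measure. Cells: ARE-bla HepG2, 2,000 per well. Exposure: 16 hrs, 37C/5% CO2.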
The nature of test [5]: qHTS assay for small molecule activators of the heat shock response signaling pathway - cell viability counter screen (AID 743209). Further: nearly all actives have a fitted effect of over 50% in size. The procedure, abridged: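 Compounds dissolved in DMSO were added to overnight-plated HSE-bla HeLa cells and left 5 h at 37 C. Cell viability was quantified by luminescence using CellTiter-Glo.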
The nature of test [6]: qHTS assay for small molecule activators of the heat shock response signaling pathway (AID 743210; active means well fitted activation curve with a large enough effect in the signal ratio in the repeat runs, with a control signal flat, not every such curve was filed as active; the % refers to the signal ratio;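 further: HeLa cells with beta-lactamase reporter driven by heat shock elements; series mostly up to about 63 µM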). The procedure, abridged:
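Following overnight attachment, HSE-bla HeLa cells received test compounds for 5 h at 37 C; beta-lactamase activity was then detected via FRET substrate fluorescence.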

Test [7] is described as follows: qHTS assay to identify small molecule agonists of the peroxisome proliferator-activated receptor delta (PPARd) signaling pathway - cell viability counter screen (AID 743211). Further: nearly all actives have a fitted effect of over 55% in size. The procedure, abridged:
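Multiplexed format: after the 2 h room-temperature LiveBLAzer B/G FRET step, CellTiter-Glo was added to the same wells. Luminescence after 30 min gave cell viability; compound exposure was 17 h at 37C.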

Test [8] in a line: qHTS assay to identify small molecule antagonists of the peroxisome proliferator-activated receptor delta (PPARd) signaling pathway - cell viability counter screen (AID 743213). Further: nearly all actives have a fitted effect of over 50% in size. The procedure, abridged: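 PPARd-bla HEK293H cells (3000/well) got compound plus 300 nM L165041 agonist for 17 h at 37 C. Viability in the same wells came from CellTiter-Glo luminescence after 30 min at room temperature.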

In test [9] the target is Peroxisome proliferator-activated receptor delta (Homo sapiens) (UniProt Q03181). In words: qHTS assay to identify small molecule antagonists of the peroxisome proliferator-activated receptor delta (PPARd) signaling pathway (AID 743215; active means well fitted inhibition curve with a large enough effect in the signal ratio in the repeat runs, not every such curve was filed as active; the % refers to the signal ratio;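 further: cells stimulated with agonist L165041 at 300 nM final during compound exposure; series mostly up to about 62 µM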). The procedure, abridged:
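Here, a reporter line (HEK293H, beta-lactamase under a UAS) measures PPARd signaling. Compounds are tested against agonist L165041 at 300 nM final concentration over 17 h at 37 C, with fluorescence read after substrate.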

The nature of test [10]: qHTS assay to identify small molecule agonists of the farnesoid-X-receptor (FXR) signaling pathway - cell viability counter screen (AID 743218). Further: nearly all actives have a fitted effect of over 45% in size. The procedure, abridged:
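Quantitative HTS counter screen measuring ATP-based viability via CellTiter-Glo luminescence in HEK 293T cells carrying a UAS-driven beta-lactamase reporter, after 16 h compound exposure at 37 C.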

The target of test [11] is Peroxisome proliferator-activated receptor delta (Homo sapiens) (UniProt Q03181). In words: qHTS assay to identify small molecule agonists of the peroxisome proliferator-activated receptor delta (PPARd) signaling pathway (AID 743212; calls by dose curve). The procedure, abridged: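 Tox21 library screened in GeneBLAzer PPARd UAS-bla HEK293H cells. After compound treatment at 37 C, a FRET-based beta-lactamase substrate was applied for 2 h and fluorescence recorded.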

Test [12] in a line: qHTS assay to identify small molecule antagonists of the farnesoid-X-receptor (FXR) signaling pathway - cell viability counter screen (AID 743221; active means well fitted cell-killing curve with a large enough effect in the repeat runs, not every such curve was filed as active; further: nearly all actives have a fitted effect of over 50% in size). The procedure, abridged: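 CellTiter-Glo, 30 min RT, luminescence; same wells as the LiveBLAzer FRET read. Cells: FXR-UAS-bla HEK 293T. Treatment: compound with chenodeoxycholic acid 50 uM final, 16 h at 37 C.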
Test [13] has as its target Vitamin D3 receptor (Homo sapiens) (UniProt P11473). The test can be described thus: qHTS assay to identify small molecule antagonists of the vitamin D receptor (VDR) signaling pathway (AID 743223; active means well fitted inhibition curve with a large enough effect in the signal ratio in the repeat runs, not every such curve was filed as active; the % refers to the signal ratio). The procedure, abridged:
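After VDR-bla cells are plated and left 4 h at 37C, DMSO-dissolved compounds and 3 nM (final) calcitriol agonist are added. Incubation continues 16 h at 37C; FRET beta-lactamase substrate then develops 2 h at room temperature.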

For test [14], the target named is Peroxisome proliferator-activated receptor gamma (Homo sapiens) (UniProt P37231). In words: qHTS assay to identify small molecule agonists of the peroxisome proliferator-activated receptor gamma (PPARg) signaling pathway (AID 743094; active means well fitted activation curve with a large enough effect in the signal ratio in the repeat runs, not every such curve was filed as active; the % refers to the signal ratio). The procedure, abridged:
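Agonism was assessed in a beta-lactamase reporter system, HEK293H cells with a stably integrated UAS-bla construct under PPARg control; the 17 h treatment at 37C preceded a 1 h room-temperature FRET substrate read.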

For test [15] the target is unchanged. The test can be described thus: qHTS assay to identify small molecule antagonists of the peroxisome proliferator-activated receptor gamma (PPARg) signaling pathway (AID 743191; calls by dose curve; further: series mostly up to about 63 µM; nearly all actives have a fitted effect of over 30% in size). The procedure, abridged: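 GeneBLAzer PPARg UAS-bla HEK293H cells, 5 h post-plating, exposed to compounds 17 h at 37C. LiveBLAzer B/G FRET substrate added for 1 h at room temperature; beta-lactamase reporter read by fluorescence intensity.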

For test [16], the target named is Bile acid receptor (Homo sapiens) (UniProt Q96RI1). The test can be described thus: qHTS assay to identify small molecule antagonists of the farnesoid-X-receptor (FXR) signaling pathway (AID 743217; active means well fitted inhibition curve with a large enough effect in the signal ratio in the repeat runs, not every such curve was filed as active; the % refers to the signal ratio). The procedure, abridged:
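Test compounds are pin-transferred onto FXR-bla HEK 293T cells, then chenodeoxycholic acid is added at 50 uM final. After 16 h at 37 °C, LiveBLAzer B/G substrate is applied for 2 h at room temperature and fluorescence read.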

The target is the same in test [17]. In words: qHTS assay to identify small molecule agonists of the farnesoid-X-receptor (FXR) signaling pathway (AID 743220; active means well fitted activation curve with a large enough effect in the signal ratio in the repeat runs, not every such curve was filed as active; the % refers to the signal ratio). The procedure, abridged:
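FXR-UAS-bla HEK 293T cells carrying a UAS-driven beta-lactamase reporter were plated for 5 h at 37C/5% CO2, then exposed to DMSO-dissolved Tox21 10K compounds for 16 h at 37C. A LiveBLAzer B/G FRET substrate was loaded for 2 h at room temperature before fluorescence reading.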

Test [18] addresses Vitamin D3 receptor (Homo sapiens) (UniProt P11473). The test can be described thus: qHTS assay to identify small molecule agonists of the vitamin D receptor (VDR) signaling pathway (AID 743222; calls by dose curve). The procedure, abridged: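 Tox21 cell reporter format: VDR-bla line, 16 h compound exposure in 5% CO2 at 37C, then fluorescence intensity after 2 h with LiveBLAzer B/G FRET substrate.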

In test [19] the target is Aryl hydrocarbon receptor (Homo sapiens) (UniProt P35869). The test can be described thus: qHTS assay to identify small molecule that activate the aryl hydrocarbon receptor (AhR) signaling pathway (AID 743085).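 Further: HG2L7.5c1 human HepG2 liver cells with stably integrated DRE-driven firefly reporter; series mostly up to about 70 µM; nearly all actives have a fitted effect of over 15% in size.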 The procedure, abridged:
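Reporter assay in engineered HepG2 line HG2L7.5c1, whose plasmid carries twenty dioxin responsive elements upstream of firefly luciferase. Treatment lasted 24 h at 37C; ONE-Glo luminescence gauged induction.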

Peroxisome proliferator-activated receptor gamma (Homo sapiens), sequence (P37231 whole entry, looked up): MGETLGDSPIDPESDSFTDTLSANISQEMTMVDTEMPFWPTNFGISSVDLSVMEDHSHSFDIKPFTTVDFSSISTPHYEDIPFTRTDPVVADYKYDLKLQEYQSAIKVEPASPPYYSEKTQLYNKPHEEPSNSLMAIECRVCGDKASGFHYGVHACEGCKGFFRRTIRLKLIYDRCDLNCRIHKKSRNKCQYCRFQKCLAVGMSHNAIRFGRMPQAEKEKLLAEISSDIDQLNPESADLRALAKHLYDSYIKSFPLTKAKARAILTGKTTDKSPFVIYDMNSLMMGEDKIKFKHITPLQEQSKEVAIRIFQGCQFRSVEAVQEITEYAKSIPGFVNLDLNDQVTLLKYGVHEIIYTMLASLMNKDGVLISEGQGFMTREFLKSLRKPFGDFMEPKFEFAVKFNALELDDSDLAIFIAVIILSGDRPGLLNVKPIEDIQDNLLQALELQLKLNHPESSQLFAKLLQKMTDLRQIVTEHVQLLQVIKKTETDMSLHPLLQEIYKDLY
Bile acid receptor (Homo sapiens), sequence (Q96RI1 whole entry, looked up): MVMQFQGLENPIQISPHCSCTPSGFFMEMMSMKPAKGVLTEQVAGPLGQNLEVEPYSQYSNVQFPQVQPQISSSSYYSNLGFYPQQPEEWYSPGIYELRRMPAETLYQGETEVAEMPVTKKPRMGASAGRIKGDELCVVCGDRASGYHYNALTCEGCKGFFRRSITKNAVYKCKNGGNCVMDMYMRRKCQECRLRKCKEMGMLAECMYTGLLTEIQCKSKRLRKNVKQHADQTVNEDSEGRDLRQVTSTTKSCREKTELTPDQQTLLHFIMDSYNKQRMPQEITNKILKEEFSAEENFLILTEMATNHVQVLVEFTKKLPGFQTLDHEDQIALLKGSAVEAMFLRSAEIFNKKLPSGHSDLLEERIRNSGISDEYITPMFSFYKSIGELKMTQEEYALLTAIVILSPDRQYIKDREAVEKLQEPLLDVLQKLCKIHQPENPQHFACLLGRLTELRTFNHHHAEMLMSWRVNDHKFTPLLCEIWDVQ
Vitamin D3 receptor (Homo sapiens), sequence (P11473 whole entry, looked up): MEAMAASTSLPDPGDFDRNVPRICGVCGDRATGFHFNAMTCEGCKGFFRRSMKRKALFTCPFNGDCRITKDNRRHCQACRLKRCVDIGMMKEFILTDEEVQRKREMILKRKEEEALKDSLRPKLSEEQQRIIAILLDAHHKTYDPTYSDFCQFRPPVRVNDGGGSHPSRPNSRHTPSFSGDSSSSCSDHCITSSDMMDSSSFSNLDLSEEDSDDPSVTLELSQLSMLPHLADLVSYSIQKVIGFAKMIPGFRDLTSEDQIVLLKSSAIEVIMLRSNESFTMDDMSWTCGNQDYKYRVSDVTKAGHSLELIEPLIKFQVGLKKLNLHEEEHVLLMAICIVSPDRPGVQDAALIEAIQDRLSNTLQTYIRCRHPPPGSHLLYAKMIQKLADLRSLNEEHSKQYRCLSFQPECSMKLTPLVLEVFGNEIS
Peroxisome proliferator-activated receptor delta (Homo sapiens), sequence (Q03181 whole entry, looked up): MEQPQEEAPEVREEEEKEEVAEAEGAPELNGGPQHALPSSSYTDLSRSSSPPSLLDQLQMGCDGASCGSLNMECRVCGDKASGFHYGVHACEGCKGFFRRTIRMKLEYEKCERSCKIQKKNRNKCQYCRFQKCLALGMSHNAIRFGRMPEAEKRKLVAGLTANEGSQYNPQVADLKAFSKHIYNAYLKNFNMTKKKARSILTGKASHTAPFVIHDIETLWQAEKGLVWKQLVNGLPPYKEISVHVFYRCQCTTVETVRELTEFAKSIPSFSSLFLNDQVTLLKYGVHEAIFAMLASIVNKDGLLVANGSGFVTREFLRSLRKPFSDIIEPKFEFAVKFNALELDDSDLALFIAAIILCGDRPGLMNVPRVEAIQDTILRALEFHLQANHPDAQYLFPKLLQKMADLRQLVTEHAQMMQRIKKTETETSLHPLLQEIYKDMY
Aryl hydrocarbon receptor (Homo sapiens), sequence (P35869 whole entry, looked up): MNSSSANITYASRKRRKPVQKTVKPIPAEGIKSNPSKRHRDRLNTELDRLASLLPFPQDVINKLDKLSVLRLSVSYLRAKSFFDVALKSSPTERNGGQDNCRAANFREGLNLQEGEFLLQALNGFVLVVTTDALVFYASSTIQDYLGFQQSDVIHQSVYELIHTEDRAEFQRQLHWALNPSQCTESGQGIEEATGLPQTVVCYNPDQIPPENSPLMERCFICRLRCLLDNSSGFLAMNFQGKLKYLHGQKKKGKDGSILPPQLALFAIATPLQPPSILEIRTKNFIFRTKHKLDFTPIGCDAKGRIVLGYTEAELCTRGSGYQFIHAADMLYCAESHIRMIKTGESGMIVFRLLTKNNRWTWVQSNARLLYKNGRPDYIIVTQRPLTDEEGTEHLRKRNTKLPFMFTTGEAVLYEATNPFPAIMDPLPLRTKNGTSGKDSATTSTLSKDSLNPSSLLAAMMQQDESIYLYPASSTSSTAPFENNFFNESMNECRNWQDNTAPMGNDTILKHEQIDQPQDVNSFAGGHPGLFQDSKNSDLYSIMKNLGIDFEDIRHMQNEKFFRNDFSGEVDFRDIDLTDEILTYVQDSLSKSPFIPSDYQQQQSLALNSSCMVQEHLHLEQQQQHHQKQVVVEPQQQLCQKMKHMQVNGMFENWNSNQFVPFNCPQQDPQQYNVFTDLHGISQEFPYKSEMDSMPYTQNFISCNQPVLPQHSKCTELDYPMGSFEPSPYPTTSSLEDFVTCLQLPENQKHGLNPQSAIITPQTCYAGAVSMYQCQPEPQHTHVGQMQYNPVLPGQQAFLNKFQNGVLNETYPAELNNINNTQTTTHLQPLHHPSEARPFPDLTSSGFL

Turning to `Nc1cc(Cl)ccc1Cl`, the Potency result in test [1], in test [2], in test [3], in test [4], in test [5] and in test [6] was “inactive” each time. Further, the Potency entry in [7], in test [8], in [9] and in test [10] was “inactive” each time.
For the compound `CSSC`, the Potency result in [1], in test [3], in test [4], in test [6], in [7] and in test [11] was “inactive” in each case. The Potency entry in test [8], in test [9], in test [10], in [12] and in [13] was “inactive” each time.
In the case of `Nc1nc(N)c(N)c(N)n1`, the Potency result in [1], in test [14], in test [15], in test [2], in [3] and in test [4] was “inactive” each time. The Potency entry in [5], in [6], in test [8], in test [10], in test [12] and in test [13] was “inactive” throughout.
In the case of `CN1C2CCC(C)(C)C1CC(OC(=O)C(O)(c1cccs1)c1cccs1)C2` (centres undefined), the Potency result in [2], in test [3], in test [4], in test [6], in test [7] and in [11] was “inactive” each time. Further, the Potency result in [8], in [9], in [16], in [10], in [17] and in test [18] was “inactive” each time. Moreover, the Potency entry in test [13] was “inactive”.
`O=[N+]([O-])C(Br)Br`: the Potency result in test [19], in test [1], in test [14], in [5], in test [6] and in test [7] was “inactive” in each case. Besides, the Potency result in test [11], in [8], in test [9], in test [10] and in [18] was “inactive” throughout. For the same compound, the Potency in test [4] was 61.3 µM (active).
`N#Cc1c2ccccc2cc2ccccc12`: the Potency entry in test [2], in test [4], in test [5], in [8] and in [12] was “inactive” in each case.
Consider `Cc1cc(C2CC2)nc(Nc2ccccc2)n1`, for which the Potency entry in [1], in test [14], in [2], in test [4], in test [5] and in [10] was “inactive” throughout. The Potency result in test [17], in [12] and in test [18] was “inactive” in each case. Also, the Potency in test [3] was 27.3 µM (active).
Turning to `CC[N+]1(CC)CCC(OC(=O)C(O)(c2ccccc2)c2ccccc2)C1` (centres undefined), the Potency result in test [2], in test [3], in test [4], in test [5], in [6] and in [7] was “inactive” each time. The Potency result in test [8], in [16], in test [10], in test [12] and in test [13] was “inactive” each time.
Turning to `CN1C(=O)[C@@H](NC(=O)c2cc3ccccc3[nH]2)N=C(c2ccccc2)c2ccccc21`, the Potency entry in [1], in [2], in test [4], in [5], in [7] and in test [8] was “inactive” in each case. Further, the Potency result in [10], in test [12], in test [18] and in test [13] was “inactive” each time.
